# Reference: PubChem BioAssay (EPA / NIEHS)
# Activity calls are given as the source filed them. Rule for the calls: active = hit-call score of the fitted dose curve at least 0.9, where 1 is the maximum; inactive = score below 0.9.
# Biological target: CCAAT/enhancer-binding protein beta (Homo sapiens) (UniProt P17676)
# Test: ATG_C_EBP_CIS: Attagene CIS-FACTORIAL HepG2 Assay for human CCAAT/Enhancer Binding Protein (C/EBP) beta (AID 2282927)
# Settings: HepG2 Attagene cis-factorial transcription factor reporter; actives raise or lower the signal
# Description: ATG_CIS is a cell-based, multiplexed-readout assay that uses HepG2, a human liver cell line, with measurements taken at 24 hours after chemical dosing in a 24-well plate.ATG_C_EBP_CIS is one of 52 assay component(s) measured or calculated from the ATG_CIS assay. It is designed to make measurements of mRNA induction, a form of inducible reporter, as detected with fluorescence intensity signals by Reverse transcription polymerase chain reaction (RT-PCR) and Capillary electrophoresis technology.Data from the assay component ATG_C_EBP_CIS was analyzed into 1 assay endpoint. This assay endpoint, ATG_C_EBP_CIS, was analyzed with bidirectional fitting relative to DMSO as the negative control and baseline of activity. Using a type of inducible reporter, measures of mRNA for gain or loss-of-signal activity can be used to understand the reporter gene at the transcription factor-level as they relate to the gene CEBPB. Furthermore, this assay endpoint can be referred to as a primary readout, because this assay has produced multiple assay endpoints where this one serves a reporter gene function. To generalize the intended target to other relatable targets, this assay endpoint is annotated to the dna binding intended target family, where the subfamily is basic leucine zipper.
# Human liver HepG2 cells are transiently transfected with multiple reporter transcription units (MRTUs) in 6-well plates using FuGene 6 reagent (Roche; 3 ml FuGene/1 mg DNA). The MRTU constructs are regulated by a cis-regulating element (promoter). […] A major difference between the CIS and TRANS system is that in CIS activities of endogenous TFs are measured, whereas the TRANS assay evaluates changes in activities of exogenous, chimeric NR-Gal4 proteins. […] At the end of 24 hour incubation, total RNA was isolated using TriZol reagent (Invitrogen). The isolated RNA is then reverse-transcribed using oligo(dT) primer and Mo-MLV reverse transcriptase (Invitrogen) with DNAse I (Ambion) treatment for 30 min. The one-tenth of the produced cDNA was amplified by PCR using Taq DNA polymerase (Invitrogen) and two reporter sequence-specific primers. The PCR products were fluorescently labeled by primer extension with 6-arboxyfluorescein (6-FAM) 5'-labeled reporter sequence-specific primer (2 min at 95 C, 20 s at 68 C and 10 min at 72 C) and these products were digested with 5U of HpaI (New England Biolabs) for 2h at 37 C. The fragments were purified using Qiaquick PCR columns (Qiagen), analyzed on an ABI 3130xL genetic analyzer (Applied Biosystems) with peak positions identified by using a set of X-rhodamine (ROX)-labeled MapMarker1000 molecular weight standards (BioVentures). The raw capillary electrophoresis data was processed using Attagraph software (Attagene).
# Sequence of CCAAT/enhancer-binding protein beta (Homo sapiens) (P17676 whole entry, looked up): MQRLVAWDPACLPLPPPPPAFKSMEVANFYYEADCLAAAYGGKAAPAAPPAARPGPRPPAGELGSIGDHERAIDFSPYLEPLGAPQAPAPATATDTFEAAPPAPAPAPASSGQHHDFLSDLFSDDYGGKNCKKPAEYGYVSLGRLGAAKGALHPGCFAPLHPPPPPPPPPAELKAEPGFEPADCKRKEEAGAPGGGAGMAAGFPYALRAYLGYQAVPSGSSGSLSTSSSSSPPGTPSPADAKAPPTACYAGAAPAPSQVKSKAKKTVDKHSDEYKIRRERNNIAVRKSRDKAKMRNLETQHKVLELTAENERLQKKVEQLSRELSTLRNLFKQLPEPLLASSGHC
SMILES,outcome,AC50
CC(C)c1ccc2ncccc2c1,inactive,–
CCCCCCCCCC[N+](C)(CCCCCCCCCC)CCC[Si](OC)(OC)OC,–,18.2 µM (active)
C=CC(=O)OCCCCCCCC(C)C,–,63.1 µM (active)
CC(CC(C)C)=NO,inactive,–
c1ccc2c(c1)[nH]c1ccccc12,inactive,–
CC1C(C)(C)C2=C(C(=O)CCC2)C1(C)C (stereo not given),inactive,–
CC=CC(=O)OCC(C)C,inactive,–
CCCCCCCC(=O)OCC(COC(=O)CCCCCCC)OC(=O)CCCCCCC,inactive,–
CCCCCCC=O,inactive,–
CCOC(=O)[C@H](O)[C@@H](O)C(=O)OCC,inactive,–
NC(=O)Nc1ccccc1,inactive,–
CCCCCCCO,inactive,–
CCC1(C)C(=O)N(Cl)C(=O)N1Cl (stereo not given),–,38.9 µM (active)
Cc1ccc(S(=O)(=O)N=C=O)cc1,inactive,–
CC(=O)C(C)C,inactive,–
C=C[Si](OCCOC)(OCCOC)OCCOC,inactive,–
Nc1ccc(C(=O)OCCCOC(=O)c2ccc(N)cc2)cc1,inactive,–
c1ccc2sc(SSN3CCOCC3)nc2c1,inactive,–
C=CCCCCCCCCOC(C)=O,inactive,–
CC(C)c1cc(C(C)C)cc(C(C)C)c1,–,182 µM (active)

SMILES,outcome,AC50
COC(OC)(C(=O)c1ccccc1)c1ccccc1,inactive,–
CCCCCCCCCCCCCC(=O)OC(C)C,inactive,–
CC(C=O)c1ccccc1 (stereo not given),inactive,–
N#Cc1ccc(C2CCCc3cncn32)cc1 (stereo not given),inactive,–
c1ccc(-c2nc3ccccc3[nH]2)cc1,inactive,–
C=CC(=O)OCCCCCCOC(=O)C=C,inactive,–
CC(CCC(=O)O)(c1ccc(O)cc1)c1ccc(O)cc1,inactive,–
CC(=O)OC/C=C(/C)CCC=C(C)C,inactive,–
CCCCCCCOC(=O)c1ccc(O)cc1,inactive,–
c1ccc2cnccc2c1,inactive,–
CCc1cccc(C)c1N(C(=O)CS(=O)(=O)O)C(C)COC (stereo not given),inactive,–
CCCCC1CCC(=O)O1 (stereo not given),inactive,–
CC1(C)C(=O)N(CO)C(=O)N1CO,inactive,–
CC(C)(C)C1CCC(=O)CC1,inactive,–
COc1ccc(-c2coc3cc(O)cc(O)c3c2=O)cc1,inactive,–
CCCCCCCCCCCC(=O)N(C)CC(=O)O,inactive,–
COc1ccc(C(=O)c2ccccc2)c(O)c1,inactive,–
CCCCc1ccc(Cl)cc1,inactive,–
C=CCNCC=C,inactive,–
CCCCCCCC(=O)OCC,inactive,–
